According to PubChem BioAssay (Tox21):
Values without a mark were called inactive. Calls of active or inactive are those of the source. The call rests on the fitted dose curve; in most records, active means well fitted activation curve with a large enough effect in the repeat runs; inconclusive means weak or mixed curves; inactive means flat fitted curve, though single readings scatter.

Assay: Caspase-3/7 induction in CHO-K1 cells by small molecules, qHTS assay (AID 1346980); further: nearly all actives have a fitted effect of over 15% in size
Settings: CHO-K1 caspase-3/7 induction, Caspase-Glo luminescence, 17 h; series mostly up to 92.4 µM; caspase-3/7 activation: at the top concentration
Source text: National Center for Advancing Translational Sciences [NCATS]
NIH Chemical Genomics Center [NCGC]
U.S. Environmental Protection Agency [EPA]
National Institutes of Environmental Health Sciences [NIEHS]
National Toxicology Program [NTP]
Apoptosis is a process of programmed cell death and plays a central role in the development of multicellular organisms. It is a highly regulated process and induces cell death by activating caspases, which are the members of cysteine aspartic acid-specific protease (caspase) family. Caspases involved in apoptosis are classified by their mechanism of action as initiator caspases (caspase-2, -8, -9 and -10) and executioner caspases (caspase-3, -6, and -7). Inhibition of apoptosis results in number of cancers, autoimmune diseases, inflammatory diseases and viral infection. To identify small molecule compounds that induce apoptosis, a homogeneous, luminescent Caspase-Glo 3/7 assay was used. Wild type CHO-K1 cells were used to screen Tox21 libraries for identifying caspase-3/7 activity inducers.
CHO-K1 cells were dispensed at 1,500 per well in 5uL of culture medium into white solid bottom 1536-well plates (Corning Life Sciences, Corning, NY) using a Multidrop Combi (Thermo Scientific, Waltham, MA) dispenser. The assay plates were incubated at 37 C and 5% CO2 for 5hr, and then 23nL of compounds dissolved in DMSO and positive control were transferred using a Pintool station (Wako, San Diego, CA). The assay plates were incubated at 37C and 5% CO2 for 17hr. For caspase-3/7 activity read, 4uL of Caspase-Glo 3/7 reagent (Promega Corporation, Madison, WI) was added to each well of the assay plates using Flying Reagent Dispenser (FRD, Aurora Discovery, San Diego, CA) and incubated the assay plates at room temperature for 30min. The luminescence signal was quantified using a ViewLux plate reader (Perkin Elmer, Shelton, CT).
On the % scale 0 is the no-effect control and ±100 the full control effect; potency means the concentration at half of the fitted maximal effect.

Row | Structure (SMILES) | caspase-3/7 activation | Potency
1 | C[C@]12Cc3nonc3C[C@@H]1CC[C@@H]1[C@@H]2CC[C@@]2(C)[C@H]1CC[C@]2(C)O | -2.94% [at 42.5 µM] | –
2 | O=C(Cl)c1ccc(Cl)cc1 | 0.335% | –
3 | CCc1ccccc1C | -1.03% | –
4 | Nc1ccccc1C(=O)Oc1ccc2ccccc2c1 | -3.76% | –
5 | CC(C)Oc1cccc(NC(=O)c2ccccc2C(F)(F)F)c1 | -2.41% | –
6 | C[C@@H](Oc1ccc(Cl)cc1Cl)C(=O)O | -0.0819% | –
7 | CC(C)(C)OO | 0.13% | –
8 | ClC1=C(Cl)[C@]2(Cl)[C@@H]3[C@@H](Cl)[C@@H](Cl)C[C@@H]3[C@@]1(Cl)C2(Cl)Cl | 0.0944% | –
9 | O=C(O)C1C2CCC(O2)C1C(=O)O (stereo not given) | 4.49% | –
10 | C[C@]12CC[C@H]3[C@@H](CCC4=CC(=O)CC[C@@]43C)[C@@H]1CC[C@@H]2O | -1.23% | –
11 | Clc1ccc(-c2ccccc2)cc1 | -0.164% | –
12 | Oc1c(Cl)c(Cl)cc(Cl)c1Cl | -3.27% | –
13 | Nc1ccc(Cl)cc1C(=O)c1ccccc1 | 9.96% | –
14 | CCOC(=O)C1(c2ccccc2)CCN(CCC(C#N)(c2ccccc2)c2ccccc2)CC1 | -1.52% [at 42.5 µM] | –
15 | O=[N+]([O-])c1cc(Cl)ccc1Cl | 1.22% | –
16 | N#Cc1ccccc1N | 1.58% | –
17 | c1ccc2c(c1)OCC(C1=NCCN1)O2 (stereo not given) | -3.82% [at 42.5 µM] | –
18 | COC12CC[C@@]3(C[C@@H]1C(C)(O)C(C)(C)C)[C@H]1Cc4ccc(O)c5c4[C@@]3(CCN1CC1CC1)[C@H]2O5 (stereo not given in full) | – | 48.2 µM (active)
19 | CCCCCCCCCCBr | -0.0989% | –
20 | CCN | 5.3% | –

Row | Structure (SMILES) | caspase-3/7 activation | Potency
21 | Oc1ccccc1Br | 0.546% | –
22 | NC(=O)c1ccc(N)nc1 | -0.0732% | –
23 | O=c1oc2ccccc2c(O)c1Cc1c(O)c2ccccc2oc1=O | -1.67% [at 42.5 µM] | –
24 | N#CCCSCCC#N | 0.0762% | –
25 | Cc1ccc(C(=O)Cl)cc1 | 1.09% | –
26 | COc1ccc(N)cc1N | – | inactive
27 | SCc1ccco1 | 1.34% | –
28 | CC(=O)[O-].CC(=O)[O-].[Hg+2] | -6.13% | –
29 | C1CCC2CCCCC2C1 (stereo not given) | 0.121% | –
30 | CCCN(CCC)c1c([N+](=O)[O-])cc(S(N)(=O)=O)cc1[N+](=O)[O-] | – | 58.8 µM (active)
31 | CC(=O)[O-].[Tl+] | -1% | –
32 | Cl/C=C\CCl | 0.169% | –
33 | CC(C)C1CCC(Cc2ccc(Cl)cc2)C1(O)Cn1cncn1 (stereo not given) | 4.1% | –
34 | O=C(O)COc1nc(Cl)c(Cl)cc1Cl | -1.38% | –
35 | CC(C)CCCCCCCOP(=O)(Oc1ccccc1)Oc1ccccc1 | 1.88% | –
36 | COc1ccc(/C(=C/C(=O)N2CCOCC2)c2ccc(Cl)cc2)cc1OC | -0.0787% | –
37 | O=S(=O)(c1ccc(Cl)cc1)c1ccc(Cl)cc1 | -2.95% | –
38 | ClC1=C(Cl)[C@]2(Cl)[C@H]3[C@H]([C@H]4C=C[C@H]3C4)[C@@]1(Cl)C2(Cl)Cl | 0.715% | –
39 | CCCCCCCCCCCCCN1CC(C)OC(C)C1 (stereo not given) | 0.566% | –
40 | O=[N+]([O-])c1ccc2ccc3cccc4ccc1c2c34 | -0.278% | –
